PubChem BioAssay AID2012 (Sanford-Burnham Center for Chemical Genomics, 2009)
The campaign covered roughly 290,000 compounds. About 2,700 (0.93%) were called active. How the calls were made is not given here. What follows is part of a selection rich in actives, with near analogues and random picks from the rest.

Biological target: Eukaryotic translation initiation factor 4H (Homo sapiens) (UniProt Q15056)
Assay: human eIF4H binding inhibitors, primary screen, translation initiation inhibitor project, biochemical, uHTS, fluorescence polarization (AID 2012);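 further: calls also rest on retests at 20 µM and on dose response follow-up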
Conditions: eIF4H fluorescence polarization binding assay, stronger effect = higher value

SMILES	inhibition (at 35 µM)	inhibition (confirmation average, at 20 µM) [%]
CCCCNC(=O)C1(O)c2ccccc2NC(=O)N1c1ccc(Cl)cc1 (stereo unspecified)	-2.3% (inactive)	
Nc1c(C(=O)c2cccs2)sc2nsc(SCCN3CCCCC3)c12	47.9% (inactive)	
C=CCn1c(=O)c(C(=O)Nc2ncccc2O)c(O)c2ccccc21	22% (inactive)	
CCOc1cc(/C=C2\SC(N3CCCC(C)C3)=NC2=O)ccc1O (stereo unspecified)	1.3% (inactive)	
CC1CN(C(=O)c2ccccc2NS(=O)(=O)c2cccc([N+](=O)[O-])c2)CC(C)O1 (stereo unspecified)	-0.3% (active)	95.9
COc1ccc(S(=O)(=O)N2CCOC2CNC(=O)C(=O)NCc2ccc(F)cc2)cc1 (stereo unspecified)	-9.2% (inactive)	
O=C(c1ccc(Br)o1)N(c1ccccn1)C1CCCCC1	55.5% (active)	99.6
Cc1ccccc1NC(=O)CCNS(=O)(=O)c1ccc2[nH]c(=O)oc2c1	-5.4% (inactive)	
COc1ccc(Nc2cc(Cl)ccc2C(=O)O)cn1	96.9% (active)	74
COc1ccc(Cc2nnc(NC(=O)c3ccc(OC)cc3OC)s2)cc1	4.9% (inactive)	
O=C1CN(C(=O)c2ccccc2F)C(c2ccc(F)cc2)c2cc(F)ccc2N1 (stereo unspecified)	-4.2% (inactive)	
Cc1ccc(C(=O)Nc2nnc(-c3cccs3)s2)cc1C	-2.7% (inactive)	
CS(=O)(=O)N1CCc2cc(C(=O)Nc3ccccc3Br)ccc21	-0.6% (inactive)	
O=C(OCc1ccc(-c2ccccc2)cc1)c1cccc(O)c1	-0.5% (inactive)	
Cc1cc(OC(=O)c2c(Cl)cccc2Cl)nc(C)n1	-11.4% (inactive)	
O=C(Cc1ccccc1)n1nc(-c2ccccc2)nc1NCc1ccco1	-6.8% (inactive)	
Cn1c(=O)n(Cc2ccco2)c(=N)c2c3c(sc21)CCCC3	-14.4% (inactive)	
Cc1ccc(C)c(SCc2nc3sc(C(=O)O)c(C)c3c(=O)[nH]2)c1	2.9% (inactive)	
C=CCNc1nnc(C)c2ccccc12	-4.9% (inactive)	
O=C(NC1CCC(O)CC1)c1ccccc1OCc1ccc(F)cc1 (stereo unspecified)	4.1% (inactive)	
O=C(Nc1nonc1-c1ccc(Cl)cc1)c1ccco1	-12.8% (inactive)	

SMILES	inhibition (at 35 µM)	inhibition (confirmation average, at 20 µM) [%]
Cc1c(-c2ccccc2)cn2c1-c1ccc(C)n1CC2	90.6% (active)	
Fc1cc(F)c2nc(N3CCOCC3)sc2c1	-7.8% (inactive)	
CCS(=O)(=O)N1CCC(N2CCN(c3ccccc3)CC2)CC1	7.8% (inactive)	
COc1ccc(N(CC(=O)NCCSCc2cccc(Cl)c2)S(C)(=O)=O)cc1	-10.9% (inactive)	
O=C(/C=C/c1ccc2c(c1)OCO2)NCc1ccc(F)cc1	4.7% (inactive)	
c1ccc(CSc2nnc(-c3ccco3)c(-c3ccco3)n2)cc1	94.6% (active)	
C=CCNC(=O)/C=C/c1ccc(C(C)C)cc1	3.9% (inactive)	
Cc1c(C2=CCN(S(=O)(=O)c3ccc(Cl)cc3)CC2)c2ccccc2n1C	91.5% (active)	99.6
Cc1ccc(NS(=O)(=O)c2ccc(F)cc2)nc1	-7.9% (inactive)	
Cc1cccc(NC(=O)CN2C(=O)c3ccccc3C2=O)c1C	9.4% (inactive)	
O=C(N/N=C\C1CC=CCC1)c1ccc(Br)o1 (stereo unspecified)	-1.2% (inactive)	
O=C(Nc1ccccc1)/C(=C\c1ccco1)NC(=O)c1ccco1	26.2% (inactive)	
N#CC1=C(N)Oc2c(sc3ccccc23)C1c1ccco1 (stereo unspecified)	74% (active)	
COc1cccc(CNS(=O)(=O)c2csc(C(N)=O)c2)c1	5.7% (inactive)	
N[C@@H](Cc1ccccc1)C(=O)N1CCC(C(=O)NCC(=O)Nc2ccc(F)cc2)CC1	20% (inactive)	
Cn1c(=O)n(C)c2cc(C(=O)Nc3ccc4c(c3)OCO4)ccc21	-6.6% (inactive)	
CCCNC(=O)CSc1nc(Cc2ccccc2)nc2ccccc12	-6.2% (inactive)	
COc1ccc(Nc2nc(=O)[nH]nc2C)cc1	3.5% (inactive)	
COc1ccc(CCN(C)C(=O)C23CC4CC(CC(Cl)(C4)C2)C3)cc1OC	-16.6% (inactive)	
Cc1nc2ccccc2c(=O)n1Cc1ccc([N+](=O)[O-])cc1	-6.2% (inactive)	
C=CCOc1ccc(C(=O)Nc2ccccc2C(=O)N2CCCC2)cc1	0.5% (inactive)	

SMILES	inhibition (at 35 µM)	inhibition (confirmation average, at 20 µM) [%]
COC(=O)CCCC1=CC2=CC(=O)C(C)(OC(=O)c3cccs3)C(=O)C2=CN1CC1CC1 (stereo unspecified)	45.8% (inactive)	
O=C(CN(C(=O)CCC(=O)Nc1nccs1)c1ccc(F)cc1)NCc1ccc2c(c1)OCO2	-1.4% (inactive)	
CC(Oc1cc2oc(=O)c3c(c2cc1Cl)CCCC3)C(=O)NCc1ccncc1 (stereo unspecified)	-3.9% (inactive)	
CCOc1ccc(Br)cc1S(=O)(=O)N1CCC(C(=O)O)CC1	-7.6% (inactive)	
Cn1c(=O)[nH]c(=O)c2c1nc(N1CCN(C(c3ccccc3)c3ccccc3)CC1)n2CCO	0.3% (inactive)	
O=C(CCc1nnc2ccc(NCc3ccccc3Cl)nn12)NCC1CCN(C2CCCC2)C1 (stereo unspecified)	13.5% (inactive)	
COc1ccc(NS(=O)(=O)c2cc(NC(=O)/C=C/c3cc(OC)c(OC)c(OC)c3)ccc2N2CCCCC2)cc1	-7.6% (inactive)	
COc1ccc(Nc2ccc([N+](=O)[O-])cn2)cn1	82% (inactive)	20.1
NC(=O)c1c(Nc2nc3c(F)cccc3s2)sc2c1CCCC2	72.6% (active)	99.1
COc1cccc(C(=O)Nc2nnc(S(=O)(=O)N3CCOCC3)s2)c1	-15.7% (inactive)	
CS(=O)(=O)Nc1ccccc1N=C(c1ccccc1)c1ccccc1	1.1% (inactive)	
Cc1ccc(OCC(=O)NC(C)c2ccccc2)c([N+](=O)[O-])n1 (stereo unspecified)	-4.1% (inactive)	-2.8
O=C(Nc1ccc(Cl)cc1)c1cccc(OC(=S)N2CCOCC2)c1	-8.8% (inactive)	
CCOCCCN(C(=O)Cn1nnc(-c2ccc(OC)c(OC)c2)n1)C(CC)C(=O)NC1CCCC1 (stereo unspecified)	-12.4% (active)	91
O=C1OC(/C=C/c2ccccc2)=NC/1=C/c1ccco1	76.9% (inactive)	4.3
Cc1ccc(C(=O)O)cc1-c1ccc(/C=C2\SC(=O)N(CC(=O)Nc3ccc4c(c3)OCO4)C2=O)o1	59.7% (active)	
O=C(CN1CCCC1)N1CCN(c2ccccc2)CC1	-11.2% (inactive)	
COc1ccc(O)c(C(=O)c2cnc3c(c2)c(-c2ccc(F)cc2)c(C#N)c(=O)n3C)c1	-3.7% (inactive)	
CCN(CC)c1ccc(/C=N/Nc2nc(C)cc(C)n2)c(O)c1	83.3% (active)	87.6
O=C(c1ccc(S(=O)(=O)N2CCOCC2)cc1)N1CCN(c2ccccc2)CC1	-4.2% (inactive)	
CCC(C)[C@H](NC(=O)N1CCn2c1nc1ccccc12)C(=O)NCc1ccc(OC)cc1 (stereo partly specified)	-4.4% (inactive)	

SMILES	inhibition (at 35 µM)	inhibition (confirmation average, at 20 µM) [%]
O=C(NCc1ccccn1)c1cc(-c2ccccc2Cl)on1	-3.2% (inactive)	
Cc1ccc(-c2nn(-c3ccccc3)cc2/C=C2\SC(=S)N(CCCCCC(=O)O)C2=O)o1	78.9% (active)	68.5
Cc1cc(=O)[nH]c(=S)[nH]1	2.4% (inactive)	
O=C(CCS(=O)(=O)c1ccc(Br)cc1)NCCc1ccc(Cl)cc1	86.1% (active)	67.7
CCC(C)(C)NC(=O)C(c1ccc(O)cc1)N(Cc1ccco1)C(=O)CCC(=O)Nc1ccccn1 (stereo unspecified)	-7% (inactive)	
Cc1ccc(C(=O)OC2CCCN(C)C2)cc1 (stereo unspecified)	-3.9% (inactive)	
COc1ccc2[nH]c(=O)c(C3c4cc(OC)c(OC)cc4CCN3C(=O)c3ccco3)cc2c1 (stereo unspecified)	-6.8% (inactive)	
Cc1ccc(Cc2cnc(N)s2)o1	65.8% (active)	93.7
COc1ccc(-c2nnc3n2CCCCC3)cc1	-12.1% (inactive)	
CCN(CC(=O)Nc1ccc(C)c(S(=O)(=O)N(C)C)c1)Cc1ccccc1	6.5% (inactive)	
C#CCOc1ccccc1/C=C1/C(=O)ON=C1C	-20.1% (inactive)	
CCOc1ccc(N(CC(=O)NCC2CCCO2)S(=O)(=O)c2ccc(C)cc2)cc1 (stereo unspecified)	11.5% (inactive)	
COc1ccc(S(=O)(=O)N2CCOC2CNC(=O)C(=O)NCc2ccncc2)cc1C (stereo unspecified)	-2.1% (inactive)	
COc1ccccc1N1CCN(S(=O)(=O)c2ccc(Cl)cc2)CC1	-8.3% (inactive)	
COc1ccc(CC(=O)N/N=C(\C)c2ccccn2)cc1	7.3% (inactive)	
CC(=O)N1CCN(c2ccccc2NC(=S)NC(=O)c2cc3ccccc3o2)CC1	-11.7% (inactive)	
O=C(O)CCn1c(Cc2ccccc2)nc2ccccc21	0.7% (inactive)	
CC(=O)N(CN1C(=O)C2C3C=CC(C3)C2C1=O)c1cccc(Cl)c1 (stereo unspecified)	-5.8% (active)	61.4
Cc1cc(=O)oc(C)c1C(=O)Nc1cnc2ccccc2c1	78.6% (active)	
